According to PubChem BioAssay (EPA / NIEHS):
Values joined by “and” are separate entries in the source; they are usually repeats but may differ in a detail not shown here. Equal values may be shown once. Active and inactive are the calls of the source. Rule for the calls: active = hit-call score of the fitted dose curve at least 0.9, where 1 is the maximum; inactive = score below 0.9.

Assays:
Conditions in all cases: primary human HUVEC with PBMC; actives raise or lower the signal
[1] = read-out: Interleukin-1 alpha (IL1a), IL1A (gene 3552); assay: BSK_LPS_IL1a: BioMAP Diversity Plus: LPS Assay for Interleukin-1 alpha (IL1a) Biomarker Activity (AID 2283080)
In short: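 Human umbilical vein endothelial cells co-cultured with PBMC and stimulated with LPS; IL-1a measured by ELISA 24 h after dosing. Bidirectional fitting against DMSO; cytotoxicity checked by SRB staining in parallel cultures.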

[2] = read-out: Monocyte Chemoattractant Protein-1 (MCP1), CCL2 (gene 6347); assay: BSK_LPS_MCP1: BioMAP Diversity Plus: LPS Assay for Monocyte Chemoattractant Protein-1 (MCP1) Biomarker Activity (AID 2283081);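 for AC50: secreted MCP-1 protein quantified by ELISA in culture supernatant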
In short: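 Human umbilical vein endothelial cells co-cultured with PBMC, LPS-stimulated; secreted MCP-1 measured by ELISA 24 h after compound addition. Bidirectional curve fitting against DMSO baseline; SRB total-protein staining in parallel cultures for cytotoxicity.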

[3] = BSK_LPS_PGE2: BioMAP Diversity Plus: LPS Assay for Prostaglandin E2 (PGE2) Biomarker Activity (AID 2283082);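 note: secreted prostaglandin E2 measured by ELISA in LPS-stimulated co-culture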
In short: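 HUVEC plus human PBMC co-culture stimulated with LPS; secreted PGE2 quantified by ELISA 24 h after chemical dosing. Activity fitted bidirectionally against DMSO baseline; parallel SRB staining (0.1% SRB after 10% TCA fixation, 560 nm) flags overt cytotoxicity.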

[4] = read-out: Macrophage colony-stimulating factor (MCSF), CSF1 (gene 1435); assay: BSK_LPS_MCSF: BioMAP Diversity Plus: LPS Assay for Macrophage colony-stimulating factor (MCSF) Biomarker Activity (AID 2283083)
In short: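 HUVEC–PBMC co-culture, M-CSF measured by ELISA 24 h after chemical dosing. Fitted in both directions relative to DMSO as negative control; overt cytotoxicity assessed by SRB total-protein staining in parallel cultures.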

[5] = read-out: Tissue Factor, F3 (gene 2152); assay: BSK_LPS_TissueFactor: BioMAP Diversity Plus: LPS Assay for Tissue Factor Biomarker Activity (AID 2283084)
In short: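 Human umbilical vein endothelial cells co-cultured with PBMC were dosed with compound. Cell-surface CD142 was measured by ELISA 24 h later. Activity was fitted bidirectionally against DMSO, with SRB total-protein staining in parallel cultures for cytotoxicity.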

[6] = read-out: Tumor necrosis factor (Homo sapiens) (UniProt P01375); assay: BSK_LPS_TNFa: BioMAP Diversity Plus: LPS Assay for Tumour Necrosis Factor alpha (TNFa) Biomarker Activity (AID 2283085);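 for AC50: TNFa protein level quantified by ELISA in the co-culture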
In short: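 Human umbilical vein endothelial cells co-cultured with PBMC and stimulated with LPS. TNFa was measured by ELISA 24 h after chemical dosing, fitted bidirectionally relative to DMSO.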

[7] = read-out: Vascular cell adhesion molecule 1 (VCAM1), VCAM1 (gene 7412); assay: BSK_LPS_VCAM1: BioMAP Diversity Plus: LPS Assay for Vascular cell adhesion molecule 1 (VCAM1) Biomarker Activity (AID 2283086)
In short: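 Human umbilical vein endothelial cells co-cultured with PBMC and stimulated with LPS; VCAM-1 measured by ELISA 24 h after dosing. Bidirectional curve fitting against DMSO baseline; cytotoxicity tracked in parallel by SRB total-protein staining.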

CD38, CD38 (gene 952) = assay: BSK_SAg_CD38: BioMAP Diversity Plus: SAg Assay for CD38 Biomarker Activity (AID 2283087)
In short: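 Human HUVEC plus PBMC co-culture stimulated with superantigen; CD38 measured by ELISA 24 h after chemical dosing. Fluorescence read-out, bidirectional fit against DMSO; cytotoxicity tracked in parallel by SRB and Alamar Blue.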

CD40, CD40 (gene 958) = assay: BSK_SAg_CD40: BioMAP Diversity Plus: SAg Assay for CD40 Biomarker Activity (AID 2283088)
In short: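 HUVEC plus PBMC co-culture, superantigen-activated, with CD40 read by ELISA 24 h after dosing. Curves fitted in both directions against DMSO. Overt cytotoxicity checked by parallel SRB total-protein staining.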

CD69, CD69 (gene 969) = assay: BSK_SAg_CD69: BioMAP Diversity Plus: SAg Assay for CD69 Biomarker Activity (AID 2283089);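 for AC50: cell surface CD69 protein quantified by ELISA with fluorescence detection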
In short: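 Values derive from bidirectional fitting relative to DMSO vehicle. Cells: umbilical vein endothelium plus peripheral blood mononuclear cells, treated 24 h before fluorescent ELISA for CD69.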

Measured: AC50

Tumor necrosis factor (Homo sapiens), sequence (P01375 whole entry, looked up): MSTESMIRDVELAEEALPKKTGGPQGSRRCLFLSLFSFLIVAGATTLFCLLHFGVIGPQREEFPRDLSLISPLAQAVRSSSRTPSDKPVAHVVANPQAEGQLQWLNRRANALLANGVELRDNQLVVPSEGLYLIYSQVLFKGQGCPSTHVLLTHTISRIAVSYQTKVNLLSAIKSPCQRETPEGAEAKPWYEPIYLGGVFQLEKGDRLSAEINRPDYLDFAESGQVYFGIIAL

Oc1ccccc1Cc1ccccc1O
active: [3] 2.47 µM and 1.8 µM
inactive: all other assays above

CCC1(C)C(=O)N(Cl)C(=O)N1Cl (stereo not given)
not listed: [3]
inactive: all other assays above

O=C(Cl)c1c(Cl)c(Cl)c(C(=O)Cl)c(Cl)c1Cl
not listed: [3]
inactive: all other assays above

CC(C)CCCCCOC(=O)CS
not listed: [3]
inactive: all other assays above

CCCCC1C(=O)N(c2ccccc2)N(c2ccccc2)C1=O
not listed: [3]
inactive: all other assays above

Nc1cccc(N)n1
not listed: [3]
inactive: all other assays above

CCNc1nc(NC(C)(C)C)nc(OC)n1
active: [6] 5.59 µM
not listed: [3]
inactive: all other assays above

C=CC(=O)NCOCCCC
active: [6] 20 µM
not listed: [3]
inactive: all other assays above

C=C(C)C(=O)OCCCCCCCCCCCC
active: [6] 32.6 µM
not listed: [3]
inactive: all other assays above

Fc1ccc(Br)cc1
not listed: [3]
inactive: all other assays above

C=CC(=O)OCCCCCCCC(C)C
not listed: [3]
inactive: all other assays above

CCCCCCCCC(CO)CCCCCC (stereo not given)
not listed: [3]
inactive: all other assays above

Nc1ccc(C(=O)O)cc1
not listed: [3]
inactive: all other assays above

COc1ccc(C(=O)c2ccccc2)c(O)c1
not listed: [3]
inactive: all other assays above

CC/C=C\C/C=C\C/C=C\CCCCCCCC(=O)OC
active: [1] 13.9 µM | [2] 30.6 µM | [4] 17.5 µM | [5] 12.6 µM | [6] 13.7 µM | [7] 27.3 µM | CD38, CD38 (gene 952) 15.1 µM | CD40, CD40 (gene 958) 14.8 µM | CD69, CD69 (gene 969) 21.6 µM

c1ccc2sc(SSN3CCOCC3)nc2c1
active: [4] 12.2 µM | CD38, CD38 (gene 952) 20 µM
not listed: [3]
inactive: all other assays above

COc1ccc(C(=O)/C(Br)=C\C(=O)O)cc1
active: [1] 20 µM and 17 µM | [2] 31.3 µM and 27.4 µM | [4] 12.8 µM and 20 µM | [5] 20 µM and 14.1 µM | [6] 14.3 µM and 28.4 µM | [7] 20 µM | CD38, CD38 (gene 952) 22.3 µM and 20 µM | CD40, CD40 (gene 958) 20 µM and 23.6 µM | CD69, CD69 (gene 969) 15.6 µM and 15.7 µM

Cc1c(O)cccc1O
not listed: [3]
inactive: all other assays above

CC=C(C)C(C)=O
not listed: [3]
inactive: all other assays above

CC(Cl)COP(=O)(OCC(C)Cl)OCC(C)Cl (stereo not given)
active: [6] 1.31 µM
not listed: [3]
inactive: all other assays above

CC(C)c1cccc(C(C)C)c1N
not listed: [3]
inactive: all other assays above

Cc1ccc([N+](=O)[O-])cc1N
not listed: [3]
inactive: all other assays above

CCCC(C)C(=O)OCC (stereo not given)
not listed: [3]
inactive: all other assays above

C=CC(=O)OCCCCCCOC(=O)C=C
active: [1] 8.11 µM | [2] 4.29 µM | [4] 5.31 µM | [5] 9.18 µM | [6] 3.96 µM | [7] 5.81 µM | CD38, CD38 (gene 952) 3.8 µM | CD40, CD40 (gene 958) 11 µM | CD69, CD69 (gene 969) 2.98 µM

CC(C)C(=O)OCCc1ccccc1
not listed: [3]
inactive: all other assays above

O=C1CCCCCCCCCCCN1
active: [6] 11.9 µM
not listed: [3]
inactive: all other assays above

CCCCCCCO
not listed: [3]
inactive: all other assays above

CCCCCCC=O
not listed: [3]
inactive: all other assays above

C=CC(=O)NC(C)(C)C
not listed: [3]
inactive: all other assays above

CC=C(C)C=CC=C(C)C
active: [7] 20 µM | CD38, CD38 (gene 952) 13.7 µM | CD40, CD40 (gene 958) 6.97 µM | CD69, CD69 (gene 969) 18.7 µM
not listed: [3]
inactive: all other assays above

CCN1CN(CC)CN(CC)C1
active: [6] 2.22 µM
not listed: [3]
inactive: all other assays above
